# Records with an inconclusive call do not appear. Values without a mark were called inactive. Calls of active or inactive are those of the source. Calls come from the whole dose curve; as a rule, active = well fitted cell-killing curve with a large enough effect; inconclusive = small, poorly fitted or top-dose-only effect, or effect the other way; inactive = no such curve, though single readings can be large or run the other way.
# Test: qHTS of pediatric cancer cell lines to identify multiple opportunities for drug repurposing: Confirmatory screen for LAN-5 cells (AID 1347113); note: nearly all actives have a fitted effect of over 65% in size
# Details: LAN-5 neuroblastoma cell viability; series mostly up to 45.9 µM; activity change, negative = cytotoxicity: at the top concentration
# Excerpt: Drug repurposing or repositioning has been offered as a strategy for drug development in oncology programs. This approach has special potential for childhood cancers and other rare or orphan diseases, where the expected return on new drug development has been a disincentive to pharmaceuticals.
# In this project we exploit the poly-pharmacology of drugs to discover new indications via phenotypic screening of a panel of 19 well-characterized cell lines derived from solid tumors seen in children and adolescents. The goal is to identify approved drugs with previously unrecognized anticancer properties that has the potential to reveal new mechanisms and biological processes involved in carcinogenesis or drug resistance. We employed a titration-based paradigm (quantitative high-throughput screening or qHTS), where all compounds were tested at multiple concentrations for their effect on cell viability. Concentration-response curves (CRCs) were derived directly from the primary screen, and both potency and efficacy values were used to identify compounds with robust bioactivity profiles. We screened the NIH Chemical Genomics Center (NCGC) Pharmaceutical Collection (NPC) and Mechanism Interrogation Plate (MIPE) small molecule collections of approved and investigational compounds against these cell lines; and measured metabolically active cells after 48 hours of compound treatment as a proxy for cell viability.
# Assay Submitter: Nathalia J. Martinez, National Center for Advancing Translational Sciences, National Institutes of Health, Rockville, MD, USA; email: natalia.martinez@nih.gov
# [1] Shen, M et al. Quantitative high-throughput phenotypic screening of pediatric cancer cell lines identifies multiple opportunities for drug repurposing. Oncotarget 2017 Dec 19;9(4):4758-4772. PMID 29435139.
# The cells were obtained from University of North Carolina (UNC), Pediatric Preclinical Testing Program (PPT), and Coriell Institute (CI).
# qHTS cell viability assay:
# Cells were assayed in growth media at a density of 500-1,000 cells/well. Five microliters of cells were dispensed into 1,536-well, white, solid-bottom, TC-treated plates (Greiner Bio One) using a multidrop dispenser and incubated at 37 degrees C, 5% CO2, under a humidified atmosphere for 5 hours. Twenty-three nanoliters of compounds and controls (neutral control DMSO or positive control bortezomib at final concentration of 2.3 µM) were subsequently transferred by Kalypsys pintool. For primary screens, the MIPE collection was tested at 11-point dilutions (final concentrations range from 0.78 nM to 46 µM) and the NPC collection at 8-point dilutions (final concentrations range from 0.59 nM to 46 µM). Compounds tested in follow-up screens were assayed at 11-point dilutions. Cells were incubated for 48 hours, followed by addition of 3 µL of CellTiter-Glo (Promega). After a 15 min incubation at room temperature, samples were analyzed for luminescence intensity using a ViewLux High-throughput CCD imager equipped with clear filters.
# % is set by controls: 0 for no effect and ±100 for the full control effect; potency is the fitted concentration of half-maximal effect.
Compound,Potency,"activity change, negative = cytotoxicity",outcome
CC(=O)Nc1nc(C)c(-c2ccc(Cl)c(S(=O)(=O)NCCO)c2)s1,6.57 µM (active),,
COc1c(OCCCN2CCOCC2)ccc2c3n(c(=NC(=O)c4cnc(N)nc4)nc12)CCN3,0.644 µM (active),,
COc1cccc(Nc2c(C(N)=O)cnc3c(C)cc(S(=O)(=O)c4cccc(C(=O)N(C)C)c4)cc23)c1,,4.85% [at 29.6 µM],
COc1cc2c(Oc3ccc(NC(=O)C4(C(=O)Nc5ccc(F)cc5)CC4)cc3F)ccnc2cc1OCCCN1CCOCC1,5.22 µM (active),,
COc1ccc(C=Cc2cc(OC)c(OC)c(OC)c2)cc1O,0.0522 µM (active),,
Cc1nc(N)ncc1-c1nc(N2CCOCC2)c2sc(C(C)(C)O)cc2n1,1.47 µM (active),,
Cc1c(CN2CCN(S(C)(=O)=O)CC2)sc2c(N3CCOCC3)nc(-c3cnc(N)nc3)nc12,1.31 µM (active),,
CC(C)c1cnn2c(NCc3ccccc3)cc(N[C@@H](CO)[C@H](O)CO)nc12,0.293 µM (active),,
CC=CC1=C(C(=O)O)N2C(=O)[C@H](NC(=O)[C@H](N)c3ccc(O)cc3)[C@@H]2SC1,,,inactive
OCCCNc1cc(-c2ccnc(Nc3cccc(Cl)c3)n2)ccn1,0.261 µM (active),,
Cc1c(C)n(Cc2ccc(-c3ccccc3C(=O)O)cc2)c2ccc(C(=O)N[C@@H](C)c3ccc([N+](=O)[O-])cc3)cc12,,,inactive
Cc1nc2cnc3ccc(C#Cc4cccnc4)cc3c2n1-c1ccc(C(C)(C)C#N)cc1,3.02 µM (active),,
CC(C)(C)NC(=O)[C@H]1CN(Cc2cccnc2)CCN1C[C@@H](O)C[C@@H](Cc1ccccc1)C(=O)N[C@H]1c2ccccc2C[C@H]1O,,-9.55%,
O=C(C=Cc1cccnc1)NCCCCC1CCN(C(=O)c2ccccc2)CC1,,17.3%,
CS(=O)(=O)N1CCN(Cc2cc3nc(-c4cccc5[nH]ncc45)nc(N4CCOCC4)c3s2)CC1,1.91 µM (active),,
COC(=O)[C@]12CCC(C)(C)C[C@@H]1[C@@H]1C(=O)C=C3[C@@]4(C)C=C(C#N)C(=O)C(C)(C)[C@@H]4CC[C@@]3(C)[C@]1(C)CC2,2.61 µM (active),,
COc1cccc2nc(-c3cccs3)nc(NN3C(=O)C=C(C)C3=O)c12,0.657 µM (active),,
COc1cccc(-c2ccc(NC(=O)C3=C(C(=O)O)CCC3)c(F)c2)c1,,-10.1%,
Cc1cc(Nc2ncnc3ccc(-c4ccc(CNCCS(C)(=O)=O)o4)cc23)ccc1Oc1ccn2ncnc2c1,20.8 µM (active),,
CN(C)CC(C)(C)CNc1nn2c(-c3ccccc3)nnc2cc1C1CCC1,,-14.1%,

Compound,Potency,"activity change, negative = cytotoxicity",outcome
Cc1cc(N2CCOCC2)cc2[nH]c(-c3c(NC[C@@H](O)c4cccc(Cl)c4)cc[nH]c3=O)nc12,1.17 µM (active),,
COc1cc(=C2C=c3ccccc3=N2)[nH]c1=Cc1[nH]c(C)cc1C,10.4 µM (active),,
C[C@@H](Oc1cc(-n2cnc3ccc(CN4CCN(C)CC4)cc32)sc1C(N)=O)c1ccccc1C(F)(F)F,10.7 µM (active),,
CC(C)(C)c1cnc(CSc2cnc(NC(=O)C3CCNCC3)s2)o1,0.261 µM (active),,
CNC(=O)c1ccccc1Nc1nc(Nc2ccc(N3CCOCC3)cc2OC)ncc1Cl,0.414 µM (active),,
CC[C@@H]1C(=O)N(C)c2cnc(Nc3ccc(C(=O)NC4CCC(N5CCN(CC6CC6)CC5)CC4)cc3OC)nc2N1C(C)C (stereo not given in full),,8.62%,
CC(=O)OCC(=O)[C@@]1(O)[C@H](C)C[C@H]2[C@@H]3C=C(C)C4=Cc5c(cnn5-c5ccccc5)C[C@]4(C)[C@@H]3[C@@H](O)C[C@@]21C,13.1 µM (active),,
C[C@@]12O[C@@H](C[C@]1(O)CO)n1c3ccccc3c3c4c(c5c6ccccc6n2c5c31)CNC4=O,5.22 µM (active),,
CC[C@@]1(O)C(=O)OCc2c1cc1n(c2=O)Cc2cc3cc(O)ccc3nc2-1,0.0414 µM (active),,
C=CC(=O)Nc1cc2c(Nc3ccc(F)c(Cl)c3)ncnc2cc1C#CC(C)(C)N1CCN(C)CC1,5.37 µM (active),,
CN(C)Cc1c(C(=O)NCCOc2ccc(C(=O)NO)cc2)oc2ccccc12,0.928 µM (active),,
CC(C)[C@H](C(=O)Nc1ccc(C(=O)NO)cc1)c1ccccc1,0.827 µM (active),,
CN(C)CCCN=c1c2ccccc2n(C)c2[nH]c(=O)n(C)c(=O)c12,23.3 µM (active),,
CN(c1ncccc1CNc1nc(Nc2ccc3c(c2)CC(=O)N3)ncc1C(F)(F)F)S(C)(=O)=O,4.65 µM (active),,
O=C(Nc1cc(C(F)(F)F)cc(C(F)(F)F)c1)c1cc(Cl)ccc1O,2.61 µM (active),,
CNC(=O)c1c(F)cccc1Nc1nc(Nc2cc3c(cc2OC)CCN3C(=O)CN(C)C)nc2[nH]ccc12,0.208 µM (active),,
COc1cc2c(Oc3ccc(-c4cnc(Nc5ccc(F)cc5)n(C)c4=O)cc3F)ccnc2cc1OCCCN1CCOCC1,7.37 µM (active),,
O=c1[nH]nc(Sc2ncc([N+](=O)[O-])s2)n1-c1ccc2c(c1)OCCO2,7.37 µM (active),,
CCOc1cc2ncc(C#N)c(Nc3ccc(F)c(Cl)c3)c2cc1NC(=O)C=CCN(C)C,,-18.9%,
Nc1ccccc1NC(=O)c1ccc(CNC(=O)OCc2cccnc2)cc1,2.69 µM (active),,
